These results are taken from PubChem BioAssay (NCATS).

Records with an inconclusive call do not appear. A call without a number means that no potency is given here. Active and inactive are the calls of the source. The call rests on the fitted dose curve.

The first assay can be described thus: Primary qHTS for inhibitors of MERS-S pseudo-typed particle cell entry (AID 1479149). Further: nearly all actives have a fitted effect of over 60% in size. As to conditions: MERS-S pseudotyped particle entry, luciferase; series mostly up to 57.1 µM.
On to `O=C1CCC(N2C(=O)c3ccccc3C2=O)C(=O)N1` (centres undefined), for which the Potency result is “inactive”.

Take `O=C1NC(c2ccccc2)(c2ccccc2)C(=O)N1COP(=O)(O)O`: the Potency result is “inactive”.

Consider `CC[C@@H](CO)NCCN[C@@H](CC)CO`, for which the Potency entry is “inactive”.

Regarding `CCC1(c2ccccc2)C(=O)NCNC1=O`, the Potency entry was “inactive”.

With `CO/N=C(\C(=O)N[C@@H]1C(=O)N2C(C(=O)O)=C(CSc3nc(=O)c(O)nn3C)CS[C@H]12)c1csc(N)n1`, the Potency entry was “inactive”.

For `CO/N=C1\CN(c2nc3c(cc2F)c(=O)c(C(=O)O)cn3C2CC2)CC1CN` (centres undefined), the Potency result is “inactive”.

Turning to `CC(C)NCC(O)c1ccc(O)c(O)c1` (centres undefined), the Potency result is “inactive”.

Take `CN(C)CCc1c[nH]c2ccc(CS(=O)(=O)N3CCCC3)cc12`: the Potency entry is “inactive”.

Turning to `CC(=O)OCC(CCn1cnc2cnc(N)nc21)COC(C)=O`, the Potency entry was “inactive”.

For the compound `CN1C(CCl)Nc2cc(Cl)c(S(N)(=O)=O)cc2S1(=O)=O` (centres undefined), the Potency entry was “inactive”.

On to `CC#C[C@]1(O)CC[C@H]2[C@@H]3CCC4=CC(=O)CCC4=C3[C@@H](c3ccc(N(C)C)cc3)C[C@@]21C`, for which the Potency entry is “inactive”.

Turning to `CC(=O)Nc1nnc(S(N)(=O)=O)s1`, the Potency result was “inactive”.

As for `O=C(O)P(=O)(O)O`, the Potency entry is “inactive”.

For the compound `CCCc1nc2c(C)cc(-c3nc4ccccc4n3C)cc2n1Cc1ccc(-c2ccccc2C(=O)O)cc1`, the Potency entry was “inactive”.

Take `CC(C)(C)NC(=O)[C@@H]1CN(Cc2cccnc2)CCN1C[C@@H](O)C[C@@H](Cc1ccccc1)C(=O)N[C@H]1c2ccccc2C[C@H]1O`: the Potency entry was “inactive”.

For `O=C(O)COCCN1CCN(C(c2ccccc2)c2ccc(Cl)cc2)CC1` (centres undefined), the Potency result is “inactive”.

For the compound `N=c1nc(N2CCCCC2)cc(N)n1O`, the Potency result is “inactive”.

Consider `Oc1cn2c(n1)Nc1ccc(Cl)c(Cl)c1C2`, for which the Potency entry is “inactive”.

For `CN(C)/N=N/c1nc[nH]c1C(N)=O`, the Potency entry is “inactive”.

On to `Clc1ccc(C(c2ccccc2Cl)C(Cl)Cl)cc1` (centres undefined), for which the Potency entry was “inactive”.

With `O=C1NC(=O)C(c2ccccc2)(c2ccccc2)N1`, the Potency entry is “inactive”.

With `Nc1nnc(-c2cccc(Cl)c2Cl)c(N)n1`, the Potency entry was “inactive”.

With `CCCCNC(=O)NS(=O)(=O)c1ccc(C)cc1`, the Potency result was “inactive”.

For the compound `CCn1cc(C(=O)O)c(=O)c2cc(F)c(N3CCNCC3)cc21`, the Potency entry was “inactive”.

Regarding `Nc1cc(-c2ccncc2)c[nH]c1=O`, the Potency result was “inactive”.

`Cc1cccc(Nc2ccncc2S(=O)(=O)NC(=O)NC(C)C)c1`: the Potency result was “inactive”.

Consider `CC(C)c1nc(CN(C)C(=O)N[C@H](C(=O)N[C@@H](Cc2ccccc2)C[C@H](O)[C@H](Cc2ccccc2)NC(=O)OCc2cncs2)C(C)C)cs1`, for which the Potency entry was “inactive”.

`CCOC(=O)Nc1ccc2c(c1)N(C(=O)CCN1CCOCC1)c1ccccc1S2`: the Potency result was “inactive”.

For the compound `CC(C)(C)NC(=O)[C@H]1CC[C@H]2[C@@H]3CC[C@H]4NC(=O)C=C[C@]4(C)[C@H]3CC[C@]12C`, the Potency result was “inactive”.

As to `Cc1ccc(C)c(OCCCC(C)(C)C(=O)O)c1`, the Potency entry was “inactive”.

On to `CC(C)NCC(O)COc1cccc2[nH]ccc12` (centres undefined), for which the Potency entry was “inactive”.

With `CN/C(=C\[N+](=O)[O-])NCCSCc1ccc(CN(C)C)o1`, the Potency result is “inactive”.

For the compound `C=C(CC)C(=O)c1ccc(OCC(=O)O)c(Cl)c1Cl`, the Potency entry is “inactive”.

Regarding `O=c1n(CCCN2CCN(c3cccc(Cl)c3)CC2)nc2ccccn12`, the Potency result is “inactive”.

For the compound `Nc1nc2c(ncn2COCCO)c(=O)[nH]1`, the Potency result was “inactive”.

With `NCCCC(O)(P(=O)(O)O)P(=O)(O)O`, the Potency result is “inactive”.

In the case of `COCCCOc1cc(C[C@@H](C[C@H](N)[C@@H](O)C[C@H](C(=O)NCC(C)(C)C(N)=O)C(C)C)C(C)C)ccc1OC`, the Potency result is “inactive”.

A further assay is described as follows: Primary qHTS for Vero E6 cytotoxicity: counterscreen for inhibitors of SARS-S pseudo-typed particle cell entry (AID 1479150). Particulars: cell viability; series mostly up to 57.1 µM. In general terms: Quantitative high-throughput screening tests each substance at several concentrations.
Take `O=C1CCC(N2C(=O)c3ccccc3C2=O)C(=O)N1` (centres undefined): the Potency result is “inactive”.

`O=C1NC(c2ccccc2)(c2ccccc2)C(=O)N1COP(=O)(O)O`: the Potency result is “inactive”.

As for `CC[C@@H](CO)NCCN[C@@H](CC)CO`, the Potency entry was “inactive”.

For `CCC1(c2ccccc2)C(=O)NCNC1=O`, the Potency entry was “inactive”.

`CO/N=C(\C(=O)N[C@@H]1C(=O)N2C(C(=O)O)=C(CSc3nc(=O)c(O)nn3C)CS[C@H]12)c1csc(N)n1`: the Potency result was “inactive”.

In the case of `CO/N=C1\CN(c2nc3c(cc2F)c(=O)c(C(=O)O)cn3C2CC2)CC1CN` (centres undefined), the Potency entry was “inactive”.

Take `CC(C)NCC(O)c1ccc(O)c(O)c1` (centres undefined): the Potency result is “inactive”.

On to `CN(C)CCc1c[nH]c2ccc(CS(=O)(=O)N3CCCC3)cc12`, for which the Potency result was “inactive”.

Consider `CC(=O)OCC(CCn1cnc2cnc(N)nc21)COC(C)=O`, for which the Potency result was “inactive”.

On to `CN1C(CCl)Nc2cc(Cl)c(S(N)(=O)=O)cc2S1(=O)=O` (centres undefined), for which the Potency result is “inactive”.

In the case of `CC#C[C@]1(O)CC[C@H]2[C@@H]3CCC4=CC(=O)CCC4=C3[C@@H](c3ccc(N(C)C)cc3)C[C@@]21C`, the Potency entry is “inactive”.

In the case of `CC(=O)Nc1nnc(S(N)(=O)=O)s1`, the Potency entry is “inactive”.

As to `O=C(O)P(=O)(O)O`, the Potency entry is “inactive”.

Take `CCCc1nc2c(C)cc(-c3nc4ccccc4n3C)cc2n1Cc1ccc(-c2ccccc2C(=O)O)cc1`: the Potency entry was “inactive”.

With `CC(C)(C)NC(=O)[C@@H]1CN(Cc2cccnc2)CCN1C[C@@H](O)C[C@@H](Cc1ccccc1)C(=O)N[C@H]1c2ccccc2C[C@H]1O`, the Potency entry is “inactive”.

Regarding `O=C(O)COCCN1CCN(C(c2ccccc2)c2ccc(Cl)cc2)CC1` (centres undefined), the Potency result is “inactive”.

Turning to `N=c1nc(N2CCCCC2)cc(N)n1O`, the Potency entry was “inactive”.

In the case of `Oc1cn2c(n1)Nc1ccc(Cl)c(Cl)c1C2`, the Potency entry is “inactive”.

Turning to `CN(C)/N=N/c1nc[nH]c1C(N)=O`, the Potency result was “inactive”.

On to `Clc1ccc(C(c2ccccc2Cl)C(Cl)Cl)cc1` (centres undefined), for which the Potency entry was “inactive”.

Turning to `O=C1NC(=O)C(c2ccccc2)(c2ccccc2)N1`, the Potency result is “inactive”.

In the case of `Nc1nnc(-c2cccc(Cl)c2Cl)c(N)n1`, the Potency entry is “inactive”.

As for `CCCCNC(=O)NS(=O)(=O)c1ccc(C)cc1`, the Potency entry was “inactive”.

With `CCn1cc(C(=O)O)c(=O)c2cc(F)c(N3CCNCC3)cc21`, the Potency entry is “inactive”.

As to `Nc1cc(-c2ccncc2)c[nH]c1=O`, the Potency entry is “inactive”.

`Cc1cccc(Nc2ccncc2S(=O)(=O)NC(=O)NC(C)C)c1`: the Potency result is “inactive”.

As to `CC(C)c1nc(CN(C)C(=O)N[C@H](C(=O)N[C@@H](Cc2ccccc2)C[C@H](O)[C@H](Cc2ccccc2)NC(=O)OCc2cncs2)C(C)C)cs1`, the Potency entry is “inactive”.

For the compound `CCOC(=O)Nc1ccc2c(c1)N(C(=O)CCN1CCOCC1)c1ccccc1S2`, the Potency entry is “inactive”.

Regarding `CC(C)(C)NC(=O)[C@H]1CC[C@H]2[C@@H]3CC[C@H]4NC(=O)C=C[C@]4(C)[C@H]3CC[C@]12C`, the Potency result is “inactive”.

In the case of `Cc1ccc(C)c(OCCCC(C)(C)C(=O)O)c1`, the Potency result was “inactive”.

As to `CC(C)NCC(O)COc1cccc2[nH]ccc12` (centres undefined), the Potency result was “inactive”.

For the compound `CN/C(=C\[N+](=O)[O-])NCCSCc1ccc(CN(C)C)o1`, the Potency entry is “inactive”.

Consider `C=C(CC)C(=O)c1ccc(OCC(=O)O)c(Cl)c1Cl`, for which the Potency result was “inactive”.

Regarding `O=c1n(CCCN2CCN(c3cccc(Cl)c3)CC2)nc2ccccn12`, the Potency result is “inactive”.

For the compound `Nc1nc2c(ncn2COCCO)c(=O)[nH]1`, the Potency result is “inactive”.

Regarding `NCCCC(O)(P(=O)(O)O)P(=O)(O)O`, the Potency entry is “inactive”.

As to `COCCCOc1cc(C[C@@H](C[C@H](N)[C@@H](O)C[C@H](C(=O)NCC(C)(C)C(N)=O)C(C)C)C(C)C)ccc1OC`, the Potency entry is “inactive”.
